Among the data in PubChem BioAssay AID463173 (ICCB-Longwood Screening Facility, Harvard Medical School, 2010) are survival values, retold here.

The campaign covered roughly 52,000 compounds. About 4,300 (8.3%) were called active. No stated cut-off is given here; in the data, active means survival mostly below about 52% (no sharp cut-off); inactive means mostly above about 56%. The full list was thinned out, with actives kept by preference.

For the assay, the system named is DeltatarO mutant. Kind of assay: growth inhibition of S. aureus wild type versus tarO mutant, primary screen, teichoic acid synthesis inhibitors, RN4220, OD600 (AID 463173). The conditions noted are these: OD600, 18 h, active compounds read low, screened at 18.75 µg/mL (by protocol).
Turning to `O=C(c1ccc2c(c1)N(Cc1ccccc1)C(=O)c1ccccc1S2(=O)=O)N1CCc2ccccc21`, the survival is 81% (inactive).
For `CC(=O)N1c2ccc(S(=O)(=O)NCC3CCC(C(=O)Nc4ccccc4C)CC3)cc2CC1C` (stereo not given), the survival was 104% (inactive).
Next, `CCOC(=O)c1cc(S(=O)(=O)N2CCN(c3ccc(OC)cc3)CC2)[nH]n1`: 128% (inactive).
Next, `O=C(CCCCn1c(=O)c2ccccc2n(Cc2ccc(Cl)cc2)c1=O)NCc1ccccc1Cl`: 97% (inactive); `Cc1ccccc1CN1C(=O)c2ccccc2Sc2ccc(C(=O)NCCc3ccccc3)cc21`: 101% (inactive).
Next, `Cc1ccc2c(c1)c(=O)c1ccccc1n2CCCC(=O)Nc1ccc(C)c(C)c1`: 43% (active); `CCN(CC)C(=O)C1=CC(c2ccc3c(c2)OCO3)=NS(=O)(=O)N1C`: 86% (inactive).
Take `COc1ccc2oc(=O)c(C(=O)NCc3ccco3)cc2c1`: the survival was 100% (inactive).
Next, `CCc1cccc(NC(=O)CN(c2ccc(C)c(C)c2)S(=O)(=O)c2ccsc2C(=O)OC)c1`: -5% (active); `CCc1ccc(NC(=O)C2CCCN(S(=O)(=O)c3c(C)noc3/C=C/N(C)C)C2)cc1` (stereo not given): 42% (active).
Next, `COc1cc(Nc2nc(-c3ccc(OC)c(OC)c3)nc3ccccc23)cc(OC)c1`: -2% (active).
As to `COc1ccc(-n2c(-c3ccc(C)cc3)cc3c2CC(C)(C)CC3=O)c(OC)c1`, the survival was 101% (inactive).
For `CCCCN(CC)CCCNC(=O)c1cc2c(=O)[nH]c3ccccc3c2s1` the value was 151% (inactive); for `O=C(Cn1cc(SCc2ccccc2Cl)c2ccccc21)N1CCCCCC1`, 74% (inactive); for `Cc1cccc(C(=O)N2CCCCC2CCN2CCCCC2)c1` (stereo not given), 80% (inactive).
On to `O=C(Oc1c(Cl)cc(Cl)c2cccnc12)N1CCCCCC1`, for which the survival was 112% (inactive).
`COc1ccccc1NC(=O)CN1C(=O)C(c2ccc(F)cc2)=NC12CCCCC2`: the survival is 72% (inactive).
Next, `Cc1ccccc1NC(=O)CCC(=O)N1CC(C)Sc2ccccc21` (stereo not given): 64% (inactive); `CC1CCCCN1CCCNC(=O)c1cc(Sc2cccc(Cl)c2)nc2ccccc12` (stereo not given): 68% (inactive); `Cc1cccc(OCC(=O)Nc2ccc3oc(-c4ccccc4F)nc3c2)c1`: 57% (inactive).
Next, `Cc1cccc(N(CC(=O)Nc2cccc(Cl)c2C)S(C)(=O)=O)c1C`: 61% (inactive); `CS(=O)(=O)N1CCC(n2c(C(F)(F)F)nc3cccnc32)CC1`: 47% (active); `CCCC(O)c1nc2ccccc2n1CCCOc1ccc(Cl)cc1` (stereo not given): 65% (inactive).
Take `CCOC(=O)c1cc(NC(=O)c2ccc(C)cc2)c(=O)n2c1oc1ccccc12`: the survival was 52% (inactive).
On to `Cc1cccc(CCNC(=O)c2sc3nc4n(c(=O)c3c2C)CCCC4)c1`, for which the survival was 85% (inactive).
